From PubChem BioAssay (NCATS)
Results filed as inconclusive are left out. The source made the active and inactive calls. Calls follow the shape of the dose curve; as a rule, active = well fitted inhibition curve with a large enough effect; inconclusive = small, poorly fitted or top-dose-only effect; inactive = flat fitted curve, though single readings scatter.

Assays:
[1] = test system: ICS; assay: qHTS profiling for inhibitors of Plasmodium falciparum proliferation (AID 504749);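 also: 0% = DMSO vehicle and full inhibition = artemisinin control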; conditions: P. falciparum in erythrocytes, SYBR Green DNA, 72 h; series mostly up to 28.7 µM
Outline: (§1)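 Infected RBCs, 0.3% parasitemia/2.5% Hct final; cpd 72 h, 37 C, 5% CO2; lysis buffer with saponin/triton/SYBR Green I, o/n RT dark; FI 485/535; norm. to artemisinin (0.29 uM) and DMSO.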

[2] = test system: JCK; assay: as above; conditions: P. falciparum in erythrocytes, SYBR Green DNA, 72 h; series mostly up to 28.7 µM
Outline: as §1

[3] = test system: N140; assay: as above; conditions: P. falciparum in erythrocytes, SYBR Green DNA, 72 h; series mostly up to 28.7 µM
Outline: as §1

[4] = test system: P93_24; assay: as above; conditions: P. falciparum in erythrocytes, SYBR Green DNA, 72 h; series mostly up to 28.7 µM
Outline: as §1

[5] = test system: P94_40; assay: as above; conditions: P. falciparum in erythrocytes, SYBR Green DNA, 72 h; series mostly up to 28.7 µM
Outline: as §1

[6] = test system: PAD; assay: as above; conditions: P. falciparum in erythrocytes, SYBR Green DNA, 72 h; series mostly up to 28.7 µM
Outline: as §1

[7] = test system: PC15; assay: as above; conditions: P. falciparum in erythrocytes, SYBR Green DNA, 72 h; series mostly up to 28.7 µM
Outline: as §1

[8] = test system: PC26; assay: as above; conditions: P. falciparum in erythrocytes, SYBR Green DNA, 72 h; series mostly up to 28.7 µM
Outline: as §1

[9] = test system: PC49; assay: as above; conditions: P. falciparum in erythrocytes, SYBR Green DNA, 72 h; series mostly up to 28.7 µM
Outline: as §1

[10] = test system: SC27B; assay: as above; conditions: P. falciparum in erythrocytes, SYBR Green DNA, 72 h; series mostly up to 28.7 µM
Outline: as §1

[11] = test system: TAB109; assay: as above; conditions: P. falciparum in erythrocytes, SYBR Green DNA, 72 h; series mostly up to 28.7 µM
Outline: as §1

[12] = test system: TAB113; assay: as above; conditions: P. falciparum in erythrocytes, SYBR Green DNA, 72 h; series mostly up to 28.7 µM
Outline: as §1

[13] = test system: TAB165; assay: as above; conditions: P. falciparum in erythrocytes, SYBR Green DNA, 72 h; series mostly up to 28.7 µM
Outline: as §1

[14] = test system: W2; assay: as above; conditions: P. falciparum in erythrocytes, SYBR Green DNA, 72 h; series mostly up to 28.7 µM
Outline: as §1

[15] = test system: KB-3-1; assay: Cytotoxic Profiling of Annotated Libraries Using Quantitative High-Throughput Screening (AID 1296008); conditions: Five cell lines viability, CellTiter-Glo ATP luminescence, 48-72 h; max response: active compounds read low; also: % is scaled to controls: 0 for no effect and ±100 for the full control effect
Outline: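 Cytotoxicity was measured as CellTiter-Glo ATP luminescence, read after 10 min at room temperature. Compound treatment of the cells lasted 48 or 72 hr at 37 degrees Celsius in a qHTS format.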
Also: nearly all actives have a fitted effect of over 60% in size.

Cc1ccc(C(C)(C)c2ccc(C)cc2)cc1
inactive: Potency [1] | Potency [2] | Potency [3] | Potency [4] | Potency [5] | Potency [6] | Potency [7] | Potency [8] | Potency [9] | Potency [10] | Potency [11] | Potency [12] | Potency [13] | Potency [14] | max response [15] -2.63%

FC(F)(F)COCC(F)(F)F
inactive: Potency [1] | Potency [2] | Potency [3] | Potency [4] | Potency [5] | Potency [6] | Potency [7] | Potency [8] | Potency [9] | Potency [10] | Potency [11] | Potency [12] | Potency [13] | Potency [14] | max response [15] -9.66%

O=[n+]1ccn([O-])c2ccccc21
inactive: Potency [1] | Potency [2] | Potency [3] | Potency [4] | Potency [5] | Potency [6] | Potency [7] | Potency [8] | Potency [9] | Potency [10] | Potency [11] | Potency [12] | Potency [13] | max response [15] -0.645%

CCCCC[C@H](O)/C=C/[C@H]1[C@H](O)CC(=O)[C@@H]1C/C=C\CCCC(=O)O
inactive: Potency [1] | Potency [2] | Potency [3] | Potency [4] | Potency [5] | Potency [6] | Potency [7] | Potency [8] | Potency [9] | Potency [10] | Potency [11] | Potency [12] | Potency [13] | max response [15] 7.78%

CC1CCCCN1CCCOC(=O)c1ccccc1 (configuration not stated)
inactive: Potency [1] | Potency [2] | Potency [3] | Potency [4] | Potency [5] | Potency [6] | Potency [7] | Potency [8] | Potency [9] | Potency [10] | Potency [11] | Potency [12] | Potency [13] | max response [15] 7.8%

OC/C=C/c1ccccc1
inactive: Potency [1] | Potency [2] | Potency [3] | Potency [4] | Potency [5] | Potency [6] | Potency [7] | Potency [8] | Potency [9] | Potency [10] | Potency [11] | Potency [12] | Potency [13] | max response [15] -5.63%

CCN(CC)CCOc1ccccc1OC
inactive: Potency [1] | Potency [2] | Potency [3] | Potency [4] | Potency [5] | Potency [6] | Potency [7] | Potency [8] | Potency [9] | Potency [10] | Potency [11] | Potency [12] | Potency [13] | max response [15] 3.77%

O=C(NCCNCC(O)COc1ccc(O)cc1)N1CCOCC1 (configuration not stated)
inactive: Potency [1] | Potency [2] | Potency [3] | Potency [4] | Potency [5] | Potency [6] | Potency [7] | Potency [8] | Potency [9] | Potency [10] | Potency [11] | Potency [12] | Potency [13] | max response [15] 1.66%

CC(CC=O)CCCC(C)(C)O (configuration not stated)
inactive: Potency [1] | Potency [2] | Potency [3] | Potency [4] | Potency [5] | Potency [6] | Potency [7] | Potency [8] | Potency [9] | Potency [10] | Potency [11] | Potency [12] | Potency [13] | Potency [14] | max response [15] 7.65%

CNC(=O)OCc1cccc(COC(=O)NC)n1
inactive: Potency [1] | Potency [2] | Potency [3] | Potency [4] | Potency [5] | Potency [6] | Potency [7] | Potency [8] | Potency [9] | Potency [10] | Potency [11] | Potency [12] | Potency [13] | Potency [14] | max response [15] 2.4%

CCCCCCCCCCCCCCCCCC[N+](C)(C)CCC[Si](OC)(OC)OC
inactive: Potency [1] | Potency [2] | Potency [3] | Potency [4] | Potency [5] | Potency [6] | Potency [7] | Potency [8] | Potency [9] | Potency [10] | Potency [11] | Potency [12] | Potency [13] | max response [15] 8.62%

COC(=O)[C@@H](N)CS
inactive: Potency [1] | Potency [2] | Potency [3] | Potency [4] | Potency [5] | Potency [6] | Potency [7] | Potency [8] | Potency [9] | Potency [10] | Potency [11] | Potency [12] | Potency [13] | max response [15] -3.99%
